From PubChem BioAssay (NCATS)
Inconclusive results are not listed. Calls of active or inactive are those of the source. Calls come from the whole dose curve; as a rule, active = well fitted inhibition curve with a large enough effect; inconclusive = small, poorly fitted or top-dose-only effect; inactive = flat fitted curve, though single readings scatter.

What follows are molecules tested on HACAT (assay: qHTS assay to identify novel small-molecules to repurpose for Merkel cell carcinoma treatment (AID 1296009; note: nearly all actives have a fitted effect of over 60% in size)). Conditions: MCC and control cell lines, CellTiter-Glo viability, 72 h; at 44.8 µM (top of the series) unless noted.
Outline: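 CellTiter-Glo luminescence after 72 hr compound exposure at 37 degree celsius gave cell viability. Libraries NPC and MIPE were run as 8- and 11-point dose responses; RLUs normalized to DMSO (negative) and no-cell (cytotoxicity) controls.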

Compound | outcome
C=C1C[C@@]23CC[C@@H]4[C@](C)(C(=O)O)CCC[C@@]4(C)C2=CC[C@H]1C3 | inactive
CC1OC(OC2C(O)C(C(=O)O)OC(OC3CCC4(C)C(CCC5(C)C4C=CC4=C6CC(C)(C)CC(O)C6(C)CCC45C)C3(C)C)C2OC2OCC(O)C(O)C2O)C(O)C(O)C1O (stereo not drawn) | inactive [at 9.27 µM]
CC1OC(O[C@H]2[C@@H](O)C[C@@]3(C)C([C@H](O)C[C@]4(C)C3CC=C3C5CC(C)(C)CC[C@]5(C(=O)OC5OC(CO)C(O)C(O)C5OC5OCC(OC6OCC(OC7OCC(O)C(O)C7O)C(O)C6O)C(OC6OCC(O)(CO)C6O)C5O)CC[C@]34C)[C@]2(C)CO)C(O)C(O)C1O (stereo partly drawn) | inactive [at 9.27 µM]
CC(=O)O[C@H]1[C@H](C)[C@@H](O)[C@H]2[C@@H]1C=C(C(=O)O)[C@H]1C[C@@H]3[C@H]([C@H]21)[C@H]1C(=O)O[C@@H]2CC[C@@]3(C)O[C@]1(O)[C@@H]2C | inactive [at 17.4 µM]
C[C@@H]1CC[C@]2(C(=O)O)CC[C@]3(C)C(=CCC4[C@]5(C)C(CC[C@]43C)C(C)(C)[C@@H](O)[C@H](O)[C@@H]5O)C2[C@]1(C)O (stereo partly drawn) | inactive [at 17.4 µM]
C/C=C1\[C@H](O[C@@H]2O[C@H](CO)[C@@H](O)[C@H](O)[C@H]2O)OC=C(C(=O)OC)[C@H]1CC(=O)OC | inactive [at 17.4 µM]
C/C=C/C=C/C(CC(=O)O)Nc1ccc(C=O)cc1 (stereo not drawn) | inactive
C=C[C@@]1(C)CC(=O)C2[C@](C)(O1)[C@@H](OC(C)=O)[C@@H](O)[C@H]1C(C)(C)CCC[C@]21C (stereo partly drawn) | inactive [at 9.27 µM]
